The campaign covered roughly 52,000 compounds. About 1,700 (3.3%) were called active. Shown is part of a subset that was picked to be rich in actives. A number with no mark means an inactive call. No stated cut-off is given here; in the data, active means survival mostly below about 52% (no sharp cut-off); inactive means mostly above about 56%.
System: Wild type
Assay: growth inhibition of S. aureus wild type versus tarO mutant, primary screen, teichoic acid synthesis inhibitors, RN4220, OD600 (AID 463173)
Conditions: S. aureus RN4220 wild type/DeltatarO growth, OD600, 18 h, hits give low values, screened at 18.75 µg/mL (by protocol)

`CCc1ccc(NC(=O)Cn2cnc3sc(C)c(S(=O)(=O)N4CCN(c5ccccc5OC)CC4)c3c2=O)cc1` was tested. Which survival did it give?
The survival was 138%.

With `CCOc1ccc(C(=O)Nc2ccc(OCc3cc(=O)n4cccc(C)c4n3)cc2)cc1` as the compound, how does the survival read?
The survival was 14% (active).

How did the survival turn out when `CCOc1ccc(-c2nnc(SCC(=O)NCc3ccccc3Cl)o2)cc1` was run?
Its survival is 85%.

`Cc1ccccc1-c1noc(CSc2nc(-c3ccc(F)cc3)cc(=O)[nH]2)n1` was tested. Which survival did it give?
The survival was 10% (active).

How did the survival turn out when `CCCNC(=O)c1ccc2c(c1)nc(C)n2-c1cccc(C)c1` was run?
Its survival is 82%.

For `Cc1ccc(Nc2c(-c3ccccc3O)nc3cc(C)ccn23)cc1`, which survival is on record?
Its survival is 73%.

`COC(=O)c1sc2cccc(F)c2c1S(=O)(=O)Nc1cc(C)c(Cl)cc1OC` was tested. Which survival did it give?
The survival was 85%.

`CCc1cccc(NC(=O)Cn2nc(-c3ccc(OC)cc3)ccc2=O)c1` was tested. Which survival did it give?
The survival was 59%.

For `CCOC(=O)c1ccccc1NC(=O)CSc1nc(=O)[nH]c2c1CCC2`, which survival is on record?
The survival was 77%.

Which survival does the source give for `CCc1cccc(NC(=O)CCn2nc(C)cc2C)c1` here?
The survival was 77%.

How did the survival turn out when `COc1ccc(S(=O)(=O)n2nc(C)c(S(=O)(=O)N3CCCCCC3)c2C)cc1OC` was run?
Its survival is 1% (active).

For `CCCN(CCC)CCCNC(=O)Cn1cnc2onc(-c3ccc(F)cc3)c2c1=O`, which survival is on record?
Its survival is 73%.

For `COc1cccc(CNC(=O)C(=O)Nc2c3c(nn2-c2ccccc2)CSC3)c1`, which survival is on record?
Its survival is 66%.

With `Cc1ccccc1C(=O)Nc1c(C)nc(Nc2ccccc2)nc1Nc1ccccc1` as the compound, how does the survival read?
Its survival is 94%.

For `O=C(NCc1ccccc1)c1ccc2oc(=O)n(Cc3ccccc3)c2c1`, which survival is on record?
The survival was 71%.

With `CCOc1ccc(-c2nc(Cn3c(=O)cc(C)c4c(C)nn(-c5ccc(C)cc5)c43)c(C)o2)cc1` as the compound, how does the survival read?
Its survival is 87%.

`CN(C(=O)c1c[nH]c2ccc(S(=O)(=O)Nc3cccc(C(F)(F)F)c3)cc2c1=O)C1CCCCC1` was tested. Which survival did it give?
Its survival is 71%.

How did the survival turn out when `COc1ccc(-c2nc3ccccc3o2)cc1NC(=O)Cc1ccc(Cl)cc1` was run?
The survival was 68%.

How did the survival turn out when `COc1ccc(C)cc1-n1c(-c2ccc(Cl)cc2)cc2c1CC(C)(C)CC2=O` was run?
The survival was 94%.

Which survival does the source give for `Cc1ccc(S(=O)(=O)C(CNC(=O)c2ccc(C(F)(F)F)cc2)c2ccco2)cc1` (configuration not stated) here?
Its survival is 134%.

Which survival does the source give for `O=C(Nc1ccccc1O)c1cccc(S(=O)(=O)Nc2ccccc2O)c1` here?
The survival was 108%.

For `CC(=O)Nc1c(C)nn(-c2ccccc2)c1N1CCC(C(=O)NCc2ccc(F)cc2)CC1`, which survival is on record?
The survival was -3% (active).

With `O=C(CC1N=C2c3ccccc3N=C(SCC(=O)Nc3cccc(Cl)c3)N2C1=O)NCc1cccs1` (configuration not stated) as the compound, how does the survival read?
The survival was 82%.

Which survival does the source give for `CCOc1ccc(CNC(=O)c2ccccc2NC(=O)c2nsc3ccccc23)cc1` here?
Its survival is -6% (active).

How did the survival turn out when `N/C(=N\OC(=O)c1ccccc1)c1cccnc1` was run?
The survival was 109%.

`CCn1c(COc2ccccc2)nnc1SCC(=O)CC(=O)Nc1ccccc1OC` was tested. Which survival did it give?
The survival was 100%.

`Cc1cccc(C)c1OCCCn1c(CCNC(=O)C2CCCCC2)nc2ccccc21` was tested. Which survival did it give?
Its survival is 28% (active).

How did the survival turn out when `COC(=O)c1ccc(NS(=O)(=O)c2ccc3[nH]c4c(c3c2)CCCCC4)cc1` was run?
The survival was 119%.

For `CCOC(=O)c1cnc2ccc(OC(F)(F)F)cc2c1Nc1ccccc1C(=O)O`, which survival is on record?
Its survival is 52%.

Which survival does the source give for `C=CCNC(=O)Nc1c[nH]c2ccccc2c1=O` here?
Its survival is 111%.

`Cc1ccc(NC(=O)Cn2cc(S(=O)(=O)N3CCCC3)c(S(=O)(=O)N3CCCC3)c2)cc1F` was tested. Which survival did it give?
The survival was 126%.

For `COc1ccc(Br)cc1CNC(=O)c1nn(-c2ccc(C)cc2)c(=O)c2c1c1ccccc1n2C`, which survival is on record?
Its survival is 126%.

For `CCOc1ccc(NC(=O)NCCc2c(C)nn(C)c2C)cc1`, which survival is on record?
The survival was 60%.

`CC(C)Oc1ccc(CNC(=O)Cc2ccc(NC(=O)N3CCSc4ncccc43)cc2)cc1` was tested. Which survival did it give?
The survival was 73%.

How did the survival turn out when `CC(=O)N1CCCc2cc(S(=O)(=O)N3CCCC(C(=O)Nc4ccc(C)c(F)c4)C3)ccc21` (configuration not stated) was run?
Its survival is 73%.

`COc1ccc2c(c1)Cc1sc(NC(=O)c3cccc(C)c3)nc1-2` was tested. Which survival did it give?
Its survival is 7% (active).

For `Cc1cc(-n2c(C)nc3ccccc3c2=O)ccc1NC(=O)c1ccc([N+](=O)[O-])cc1`, which survival is on record?
The survival was 82%.

How did the survival turn out when `O=C(C1CCN(c2ncnc3c2nc2n3CCCCC2)CC1)N1CCN(c2cccc(Cl)c2)CC1` was run?
The survival was 57%.

For `Cc1nc(C)c(C(=O)N/N=C/c2ccc(O)cc2O)cc1C(=O)N/N=C/c1ccc(O)cc1O`, which survival is on record?
The survival was 108%.

For `COC(=O)c1ccc(NC(=O)C(=O)NCC(c2cccnc2)N2CCc3ccccc32)cc1` (configuration not stated), which survival is on record?
Its survival is 47%.

For `CCOc1ccc(CNC(=O)CCC(=O)N2Cc3ccccc3Oc3ncccc32)cc1`, which survival is on record?
The survival was 0% (active).

With `Cc1ccc(-c2nc(S(=O)(=O)c3ccc(C)cc3)c(N3CCCCC3)o2)cc1` as the compound, how does the survival read?
The survival was 0% (active).

Which survival does the source give for `CCOc1ccc(NC(=O)Cn2nc(Cc3ccncc3)c3ccccc3c2=O)cc1` here?
The survival was 108%.

How did the survival turn out when `Cc1ccc(C(=O)Nc2ccc3c(c2)N(C)C(=O)c2ccccc2S3)cc1` was run?
The survival was 99%.

`Cc1cc(C)cc(NC(=O)CN2C(=O)COc3ccc(S(=O)(=O)Nc4ccccc4)cc32)c1` was tested. Which survival did it give?
Its survival is 98%.

Which survival does the source give for `CCCOc1ccc(-c2nc3ccccc3c(=O)o2)cc1` here?
The survival was 70%.

With `CCCCN(C)C(=O)c1ccc2c(=O)n3nc(Nc4cc(C)ccc4C)sc3nc2c1` as the compound, how does the survival read?
The survival was 140%.

Which survival does the source give for `CCOC(=O)C1CCCN(C(=O)c2ccc(-n3ccc4ccccc43)s2)C1` (configuration not stated) here?
Its survival is -3% (active).

Which survival does the source give for `CCN1CCN(C(c2ccc(OC)cc2)c2c(O)cc(C)n(Cc3ccco3)c2=O)CC1` (configuration not stated) here?
The survival was 71%.

`CC(=O)c1ccc(NC(=O)C2CCN(S(=O)(=O)c3ccc4c(c3)CCCN4C(=O)C3CCC3)CC2)cc1` was tested. Which survival did it give?
Its survival is 74%.

Which survival does the source give for `Cc1cccc(NC(=O)C2CCN(c3nnc(-n4c(C)ccc4C)s3)CC2)c1C` here?
The survival was 132%.

Which survival does the source give for `Cc1nnc(SCc2cc(=O)n3c(C)cccc3n2)s1` here?
The survival was 81%.

How did the survival turn out when `CCOC(=O)c1c(C)oc2c1cc(NS(=O)(=O)c1ccc(C)cc1)c1ccccc12` was run?
Its survival is 86%.

For `N#C/C(=C\c1cn(CC(=O)N2CCCC2)c2ccccc12)C(=O)NC1CC1`, which survival is on record?
The survival was 103%.

With `Cc1ccccc1Nc1c(-c2ccc(Cl)cc2)nc2c(C)cccn12` as the compound, how does the survival read?
The survival was 73%.

How did the survival turn out when `COc1ccc(NC(=O)c2ccc(CNS(=O)(=O)c3ccc4c(c3)C(C)(C)C(=O)N4C)cc2)cc1` was run?
The survival was 114%.

How did the survival turn out when `COc1ccc(C(=O)CC2(O)C(=O)N(Cc3ccccc3)c3ccc(Br)cc32)cc1` (configuration not stated) was run?
The survival was 57%.

From PubChem BioAssay AID463173 (ICCB-Longwood Screening Facility, Harvard Medical School, 2010)
